We go through 40 compounds from PubChem BioAssay (NCI).

Compounds without any hit were thinned out: in the full panel of roughly 83,000, 20% have a hit.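 Assay: single dose, 48 h. Readout: percent growth (0 = no net growth; negative = cell death). Active: <10.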 Values without a mark were called inactive. The source made the active and inactive calls.

For this experiment, the system named is PC-3 prostate. The experiment in a line: NCI-60 one-dose screen, 48 h (100 = growth as untreated, 0 = no growth, -100 = all killed). The note with it: 10 µM unless noted. As to the method:
Growth inhibition of the PC-3 human tumor cell line is measured as a screen for anti-cancer activity. Cells are grown in 96 well plates and exposed to the test compound for 48 hours. Compounds are tested at a single concentration, which is 10^-5 M for most compounds. The reported endpoint is percent growth (GI% or GIPRCNT), where numbers from 0 - 100% represent growth inhibition, and numbers from -100% - 0 represent cell death. For example, a value of 40 represents 60% growth inhibition. A value of 0 means no net growth occurred over the course of the experiment. A value of -40 indicates 40% of cells at the beginning of the experiment died by the end of the experiment. A value of -100 means all cells are dead at the end of the experiment.
NCI-60 Human Tumor Cell Lines Screen was performed using the standard one-dose NCI protocol, which is described in more detail at https://dtp.cancer.gov/discovery_development/nci-60/default.htm.
Compounds with GIPRCNT values below 10 were considered active. Activity score was based on GIPRCNT using the following formula: […]
Score is 0 for GIPRCNT values of 100 or above, 50 for GIPRCNT values of 0, and 100 for GIPRCNT values of -100.
For the compound `CN(C)C1CCC(NC2=CC(=O)C=CC2=O)CC1` (stereo not given), the growth was 104%. Next, `Cn1c(-c2nonc2NC(=O)c2ccc(F)cc2)nc2ccccc21`: 101%; `C=C1C(=O)O[C@H]2[C@H]1CC/C(Cn1cc(-c3ccccc3C(F)(F)F)nn1)=C\CC[C@@]1(C)O[C@@H]21`: -31.1% (active); `COc1ccc(S(=O)(=O)Nc2cc(/C=C\c3cc(OC)c(OC)c(OC)c3)cc(OC)c2OC)cc1OC`: 34.3%. With `CC(=O)n1cc([C@H]2CC[C@H](c3cn(C(C)=O)c4ccccc34)c3c2[nH]c2ccccc32)c2ccccc21` the figure was 53.2%; with `C=C1C(=O)O[C@H]2[C@H]1CC/C(COC(=O)NCCc1cccc(OC)c1)=C\CC[C@@]1(C)O[C@@H]21`, 50.5%; with `C=CCN=C1NC(=O)/C(=C/c2cc(C(C)(C)C)c(O)c(C(C)(C)C)c2)S1`, 62.4%. Next, `COc1cc(OC)c(C(=O)/C=C/c2cccc(C#N)c2)c(OC)c1`: 32.1%; `Cc1ccc2nc(SCn3nnc4ccccc4c3=O)[nH]c2c1`: 103%. Consider `COc1ccccc1OCC(=O)Nc1sc2c(c1C(N)=O)CCC2`, for which the growth is 88.1%.

On to `COc1ccc(-c2nc3sccn3c2-c2ccnc(NCCCNS(=O)(=O)c3ccc(F)cc3)n2)cc1`, for which the growth is 21.1%.

Regarding `O=C(O)C(Cc1ccccc1)N1C(=O)/C(=C/C(Cl)=C/c2ccc([N+](=O)[O-])cc2)SC1=S` (stereo not given), the growth was 31.2%.

Turning to `COc1cccc2cc(-c3cc4ccccc4[nH]3)c(=NC(=O)c3ccc(Cl)cc3)oc12`, the growth was 38.5%. Next, `CSc1ccccc1C#C/C=C\C#Cc1ccccc1N1CCCC1=O`: 46.2%; `COC1=CC(c2ccc[nH]2)=N/C1=C\c1[nH]c(C)c(C(=O)CCCCC(=O)Oc2ccc3c(c2)CCC2C3CC[C@]3(C)[C@@H](O)CC[C@@H]23)c1C` (stereo not given in full): 42.9%.

Consider `CC(Cc1nnc(SCC(=O)Nc2ccc(I)cc2)n1N)c1ccccc1` (stereo not given), for which the growth was 90.2%. With `Cc1ccc2c(c1)C(=O)C(c1c(-c3[nH]c(=O)c4ccc(C)cc4c3O)c(O)c3ccccc3c1O)=NC2=O` the figure was 2.45% (active).

For `Cn1c(=O)c2c(nc3n2CCN(CCc2ccc(OCCN4CCOCC4)cc2)C3)n(C)c1=O`, the growth was 94.1%. Next, `C=C1C(=O)O[C@H]2[C@H]1CC/C(COC(=O)NCc1ccc(OC)cc1)=C\CC[C@@]1(C)O[C@@H]21`: 52.9%; `O=C(Nc1cc(C(F)(F)F)cc(C(F)(F)F)c1)Nc1ccc(OCc2nnc(-c3ccc(Cl)cc3)o2)c(F)c1`: 3.89% (active); `COc1cc(CNC(=O)CSc2nc3ccccc3c(=O)n2Cc2cc(OC)c(OC)c(OC)c2)cc(OC)c1OC`: 97.4%.

`OCc1c(-c2ccccc2)nc2sccn12`: the growth is 95.7%.

Regarding `O=S(=O)(NCCCNc1cc(-c2cn(-c3ccccc3)nc2-c2cccc(O)c2)ccn1)c1cccc(F)c1`, the growth is 15.5%. For `Cc1ccccc1C(=O)c1ccccc1C(=O)O`, the growth is 96.8%.

Regarding `COc1ccc(C2=NN(c3ccc(S(N)(=O)=O)cc3)C(c3cn(-c4ccccc4)nc3-c3ccc(Cl)cc3)C2)cc1` (stereo not given), the growth was 66.7%. With `COc1ccc(C(=O)c2cc(OC)c(OC)c(OC)c2)cc1/C=C/C(=O)c1ccc2c(c1)OCO2` the figure was 24%. With `O=c1[nH]c2ccccc2cc1-c1nnc(Cc2ccccc2)o1` the figure was 65.5%.

For the compound `COc1ccc(NC(=O)/N=c2\oc3c(OC)cccc3cc2-c2cc3ccccc3[nH]2)cc1`, the growth is 39.3%. Next, `COc1ccc(C(=O)/C=C/c2ccc(/C=C/c3cc(OC)c(OC)c(OC)c3)cc2)cc1`: 52.2%; `COc1cc(CCn2nnc3c(Nc4ccc(N5CCOCC5)cc4)ncnc32)cc(OC)c1`: 72.1%. With `Cc1ccc2nc(-c3c(CCCO)noc3N)[nH]c(=O)c2c1` the figure was 96%. With `Cc1sc2nc(CSc3nnc(-c4ccco4)o3)[nH]c(=O)c2c1C` the figure was 102%; with `CCCCCCOc1ccc(C2(Cl)c3ccccc3N(C)c3ccccc32)cc1`, 21.8%; with `COc1cccc(-c2nc3sccn3c2-c2ccnc(NCCCNS(=O)(=O)c3ccccc3)n2)c1`, 61.6%.

In the case of `O=C(CNc1ccc(Cl)cc1)Nc1ccc(-c2nc3ccccc3s2)cc1`, the growth was 85.3%. For `COc1cc(OC)c(C(=O)/C=C/c2cccc(C(F)(F)F)c2)c(OC)c1`, the growth was 41.9%.

Regarding `COc1cc(C(=O)CCCl)ccc1O`, the growth is 95%.

For `COc1ccc(-n2cnc3c(sc4ncc(Cl)cc43)c2=O)cc1`, the growth was 83.1%. With `COc1cc(-c2n[nH]nc2-c2ccc3c(c2)OCCO3)cc(OC)c1OC` the figure was 16.5%; with `COc1cc(Cn2c(SCC(=O)Nc3cc(OC)c(OC)c(OC)c3)nc3ccccc3c2=O)cc(OC)c1OC`, 87.7%.
